# Screens as filed in PubChem.
# Shown are actives, neighbours in structure and some others; about 19% of the full set was active somewhere.
# Marburg entry inh – Marburg virus entry inhibition | Potency, µM (top dose mostly 37.8 µM), for the others: at the top dose activity change, negative = inhibition, actives largely listed as inhibitors | Marburg virus pseudotyped entry inhibition, cell reporter | AID 540276 | actives 1.8% (n = 300,000); calls by dose curve; tested in HEK293 cells; further: potency means the concentration at half of the fitted maximal effect; on the % scale 0 is the no-effect control and ±100 the full control effect
# Shiga toxin inh – inhibitors of Shiga toxin in Vero cells; Vero cells, Shiga toxin protein synthesis inhibition reporter; inhibition, % at 38.7 µM; actives 9.2% (n = 290,000); AID 2315; in the data active means inhibition mostly above about 28%, no sharp cut-off; inactive means mostly below about 43%; further: 0% is about no effect
# CHX counter – counter-screen hit for Shiga toxin inhibitors, cycloheximide; cell reporter, cycloheximide protein synthesis inhibition counterscreen; max response, %; actives 12% (n = 300,000); AID 2314; in the data active means max response mostly above about 13%, no sharp cut-off; inactive means mostly below about 14%; further: read at 38.3 µM for the half of the compounds with a filed dose; 0% is about no effect
# Pf growth 96h – P. falciparum growth inhibition at 96 hours; AID 504834; Potency, µM (titrated, usually from 28.7 µM), for the others: at the top dose activity change, negative = inhibition, hits mostly inhibitors; actives 6.9% (n = 320,000); P. falciparum luciferase reporter growth, 96 h; further: potency means the concentration at half of the fitted maximal effect; on the % scale 0 is the no-effect control and ±100 the full control effect
#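 Plates of compound plus infected erythrocytes (2% hematocrit, 0.05% parasitemia final) incubate 96 hours, 37 C, 5% CO2. Detection reagent added; reduced luminescence from the parasites' luciferase reporter flags inhibition.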
# Pf growth 48h – inhibits P. falciparum growth in the first generation, 48 h | P. falciparum luciferase growth in erythrocytes, 48 h | Potency, µM (top dose mostly 28.7 µM), inactives show at the top dose activity change, negative = inhibition, most hits filed as inhibitors | actives 5.9% (n = 310,000) | AID 504832; further: potency means the concentration at half of the fitted maximal effect; on the % scale 0 is the no-effect control and ±100 the full control effect
#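 Luminescence readout; reporter = integrated firefly luciferase in P. falciparum. RBC culture at 2% hematocrit, 0.1% parasitemia final, 37 C/5% CO2; decreased signal taken as growth inhibition.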
# LASV entry inh – Lassa virus entry inhibition. Lassa virus pseudotype entry inhibition, cell reporter. Potency, µM (series often up to 37.9 µM), inactives show at the highest dose activity change, negative = inhibition, actives largely listed as inhibitors. actives 1.2% (n = 300,000); calls by dose curve; tested in HEK293 cells; further: potency means the concentration at half of the fitted maximal effect; on the % scale 0 is the no-effect control and ±100 the full control effect; nearly all actives have a fitted effect of over 50% in size
# An asterisk follows results filed as active; ? = inconclusive; . = no result given; [ ] = another dose, or the depositor's remark. Unless noted, the call rests on the fitted dose curve; in most records, active means well fitted inhibition curve with a large enough effect; inconclusive means small, poorly fitted or top-dose-only effect, or another doubt; inactive means no such curve, though single readings can be large or run the other way.
SMILES,Marburg entry inh,Shiga toxin inh,CHX counter,Pf growth 96h,Pf growth 48h,LASV entry inh
CCOC(=O)c1cnc(Nc2ccccc2)nc1C(F)(F)F,?,92.0*,35.9*,62.4%,41.4%,?
CCN1CCN(c2ccc(S(=O)(=O)N3CCOCC3)cc2NC(=O)C(C)Oc2ccc(Cl)cc2)CC1 (stereo not given),?,.,.,?,11.7µM*,9.1%
CCCSc1n[nH]c(NC(C)=O)n1,3.8%,-4.1,1.3,28.0%,.,.
O=C(NCc1ccc(F)cc1)C1CCCN(C(=O)NCc2ccccc2)C1 (stereo not given),1.0%[46.1 µM],3.6,-3.2,?,4.7%,-1.9%
CCOc1ccc(NC(=O)CSc2nnc(-c3ccccc3Cl)n2Cc2ccco2)cc1,-39.2%,-7.4,-0.8,0.0329µM*,?,?
CCCCOC(=O)NC(NCC(O)c1ccccc1)(C(F)(F)F)C(F)(F)F (stereo not given),?,-19.8,-2.4,1.0%,.,?
Cc1cccc(NC(=O)c2cc(-c3cccnc3)nc3c(C)cccc23)n1,?,-7.8,-1.8,4.65µM*,11.1%,-12.6%
C/C(=N/NC(=O)c1ccc(-c2ccccc2)cc1)c1cc(O)cc(O)c1,9.0%[46.1 µM],8.9,17.5,-10.7%,-10.8%,-28.5%[46.1 µM]
O=C(OCC(=O)N1CCCC1)c1cncc(Br)c1,11.6%,-6.6,0.9,7.6%,4.1%,-4.9%
C#CCOCCOCCOCCNc1nc(N2CCN(C(=O)CCCCCCCCCCNC(=O)[C@@H](CCC(=O)O)n3cc(CCCCCN)nn3)CC2)nc(N2CCN(C(=O)CCCCCCCCCCNC(=O)[C@@H](CCC(=O)O)n3cc(CCCCCN)nn3)CC2)n1,.,.,.,?,2.94µM*,.
COc1ccccc1CNC(=O)C(Cc1c[nH]c2ccccc12)NC(=O)OCc1ccccc1 (stereo not given),?,-18.8,-3.1,?,-17.6%,4.47µM*
CN(CC(=O)N1CCN(c2ncccn2)CC1)S(=O)(=O)c1ccc(Cl)cc1,-1.5%[46.1 µM],11.4,21.0*,2.1%,25.0%,20.8%
CCOC(=O)CC(=O)CSc1ccc2nnc(-c3cccc(F)c3)n2n1,1.6%,-31.8,-1.8,6.9%,7.38µM*,-23.4%
COc1ccc2cc(C(=O)C3CCCN(C(=O)CCc4ccccn4)C3)ccc2c1 (stereo not given),8.1%[46.1 µM],31.3*,23.7*,9.4%,?,20.6%
CCC(C)c1ccccc1OCCOCCN1CCCC1 (stereo not given),?,-15.1,-5.0,3.1%,?,18.4µM*
c1ccc(CSc2ccc(-c3ccco3)nn2)cc1,-13.7%,83.6,26.3*,211.0%,195.0%,?
C/C(=N/OC(=O)c1ccc(C)cc1)c1cccs1,20.4%,123.0*,32.9*,75.8%,89.9%,9.7%
COc1ccc(NC(=O)COC(=O)Cc2cccs2)cc1OC,-10.6%[46.1 µM],.,.,8.6%,19.5%,11.5%
Cc1ccccc1-c1nc(Cc2ccccc2)no1,?,68.7*,51.0*,?,127.6%,10.3%
CCOc1ccc2oc(C(=O)N(Cc3nnc(-c4ccccc4Cl)o3)C3CC3)c(C)c2c1,29.9%,.,.,8.28µM*,11.7µM*,-29.7%
CCC[C@@H]1CC(C(=O)NC(C2O[C@H](SC)C(OP(=O)(O)O)[C@H](O)[C@H]2O)[C@H](C)Cl)N(C)C1 (stereo not given in full),.,-9.4,-2.9,.,.,.
CC1CCc2c(sc3ncn(CCO)c(=O)c23)C1 (stereo not given),1.4%[46.1 µM],63.7*,37.9*,?,51.1%,20.2%[46.1 µM]
CCN(CC)S(=O)(=O)c1ccc(O)c(NC(=O)c2cc(-c3cc(OC)c(OC)c(OC)c3)nc3ccccc23)c1,10µM*,-1.3,3.7,1.17µM*,?,?
O=c1[nH]c(=O)n(C2CCCO2)cc1F (stereo not given),-11.8%,-4.5,-2.3,-29.2%,-1.6%,-24.5%
Cc1cc(O)c(NC(=O)c2ccco2)cc1C,17.0%,99.4*,57.4*,6.8%,2.7%,18.6%
SMILES,Marburg entry inh,Shiga toxin inh,CHX counter,Pf growth 96h,Pf growth 48h,LASV entry inh
COc1ccc(-c2cc(C(=O)OCC(=O)c3ccc(C)c([N+](=O)[O-])c3)c3ccccc3n2)cc1,?,8.2,3.9,-43.0%,5.3%,-28.7%
COc1ccc(-c2cc(C(F)(F)F)nc(S(=O)(=O)CCCC(=O)Nc3cc(C)on3)n2)cc1OC,?,-1.3,24.7*,?,?,?
CCOC(=O)c1ccc(NC(=O)CSc2nc3ccccc3c(=O)n2CCC(=O)NC2CCCCC2)cc1,.,.,.,.,.,24.4%[46.1 µM]
COC(=O)c1cc(S(=O)(=O)C(C)C)c(S(C)=O)s1 (stereo not given),11.2µM*,26.6,13.7*,?,?,-2.1%[46.1 µM]
COc1ccc(NC(=O)CCc2nc(-c3ccc(C)cc3)no2)cc1Cl,-0.9%,54.6,18.4,.,36.2%,6.6%
COCCn1c(N)c(N(Cc2ccccc2)C(=O)CSCC(=O)Nc2ccc(OC)cc2)c(=O)[nH]c1=O,-14.8%,.,.,-0.8%,-13.3%,-1.7%
CC[C@@H]1C=C(C)C[C@H](C)C[C@H](OC)[C@H]2O[C@@](O)(C(=O)C(=O)N3CCCC[C@H]3C(=O)O[C@H](/C(C)=C/[C@@H]3CC[C@@H](O)[C@H](OC)C3)[C@H](C)[C@@H](O)CC1=O)[C@H](C)C[C@@H]2OC,6.51µM*,15.0,-3.0,2.62µM*,2.33µM*,?
CC(C)C[C@H](NC(=O)c1nc[nH]c1C(=O)N[C@@H](CC(C)C)C(=O)OCc1ccccc1)C(=O)OCc1ccccc1,.,-0.6,1.0,11.7µM*,?,.
